# Measurements: PubChem BioAssay (EPA / NIEHS)
# Records with an inconclusive call do not appear. Activity calls are given as the source filed them. How the source made its calls, unless noted: active means hit-call score of the fitted dose curve at least 0.9, where 1 is the maximum; inactive means score below 0.9.
# What was measured:
# [1] = ATG_PBREM_CIS: Attagene CIS-FACTORIAL HepG2 Assay for human Phenobarbital-responsive Enhancer Module (PBREM) (AID 2282955); conditions: HepG2 PBREM cis-reporter, Attagene multiplexed transcription; actives raise or lower the signal
# How it was run: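 Readout: reporter mRNA, fluorescent RT-PCR fragments separated by capillary electrophoresis. System: HepG2 transiently transfected with cis-regulated reporter units. Exposure: 24 h. Analysis: bidirectional, DMSO baseline.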
# [2] = molecular target: Paired box protein Pax-6 (Homo sapiens) (UniProt P26367); assay: ATG_Pax6_CIS: Attagene CIS-FACTORIAL HepG2 Assay for human Paired Box 6 (PAX6) (AID 2282956); conditions: HepG2 CIS-FACTORIAL PAX6 reporter transcription, RNA readout; actives raise or lower the signal
# Chain of Paired box protein Pax-6 (Homo sapiens) (P26367 whole entry, looked up): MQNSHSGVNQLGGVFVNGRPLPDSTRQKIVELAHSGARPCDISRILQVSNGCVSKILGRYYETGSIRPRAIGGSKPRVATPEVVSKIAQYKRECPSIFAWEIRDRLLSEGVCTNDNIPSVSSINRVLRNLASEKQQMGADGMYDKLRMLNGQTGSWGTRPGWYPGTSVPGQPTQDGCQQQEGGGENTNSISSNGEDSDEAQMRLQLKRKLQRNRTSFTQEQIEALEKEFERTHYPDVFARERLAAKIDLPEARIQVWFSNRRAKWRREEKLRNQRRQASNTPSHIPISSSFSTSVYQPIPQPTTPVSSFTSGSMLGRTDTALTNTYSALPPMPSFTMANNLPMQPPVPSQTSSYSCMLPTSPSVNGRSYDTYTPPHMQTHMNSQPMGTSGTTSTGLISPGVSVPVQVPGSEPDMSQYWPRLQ
# How it was run: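 Readout: reporter transcript fluorescence after RT-PCR and capillary electrophoresis. Cells: HepG2, transiently transfected with cis-regulated MRTUs. Exposure 24 h. Gain or loss of signal fitted bidirectionally relative to DMSO.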
# [3] = ATG_PXRE_CIS: Attagene CIS-FACTORIAL HepG2 Assay for human Pregnane X Receptor Element (PXRE) (AID 2282957); conditions: HepG2 Attagene CIS-FACTORIAL PXRE reporter, mRNA; actives raise or lower the signal
# How it was run: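 Read-out: fluorescence of reporter-specific RT-PCR products resolved by capillary electrophoresis, fitted bidirectionally relative to DMSO. Human HepG2 liver cells carried transfected cis-promoter reporter units and were exposed to chemicals for 24 h.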
# [4] = ATG_PPRE_CIS: Attagene CIS-FACTORIAL HepG2 Assay for human Peroxisome Proliferator-activated Response Element (PPRE) (AID 2282958); conditions: HepG2 PPRE cis-element reporter, Attagene transcription factor profiling; actives raise or lower the signal
# How it was run: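 After human HepG2 hepatoma cells were transiently transfected with cis-promoter reporter constructs, they were exposed to test chemicals for 24 hours. Reporter RNA was then reverse-transcribed, PCR-amplified, FAM-labeled, HpaI-digested and quantified by capillary electrophoresis.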
# [5] = ATG_RORE_CIS: Attagene CIS-FACTORIAL HepG2 Assay for human RAR-related Orphan Receptor Element (RORE) (AID 2282959); conditions: HepG2 Attagene cis-factorial RORE reporter, mRNA; actives raise or lower the signal
# How it was run: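 Measured here: transcript induction of a cis-regulated reporter in HepG2 cells transiently transfected via FuGene 6. After 24 h, RNA was processed by RT-PCR and fluorescent capillary electrophoresis; DMSO defined baseline activity.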
# [6] = ATG_Sox_CIS: Attagene CIS-FACTORIAL HepG2 Assay for human SRY-box transcription factor (SOX) (AID 2282960); conditions: HepG2 Attagene cis-factorial SOX reporter, mRNA; actives raise or lower the signal
# How it was run: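 Using transiently transfected HepG2 cells, reporter transcription driven by cis elements was assessed 24 h after dosing. Signal was fluorescence of capillary-separated RT-PCR products, with DMSO defining baseline activity.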
# [7] = molecular target: Transcription factor Sp1 (Homo sapiens) (UniProt P08047); assay: ATG_Sp1_CIS: Attagene CIS-FACTORIAL HepG2 Assay for human Specificity Protein 1 (Sp1) (AID 2282961); conditions: HepG2 Sp1 cis-reporter transcription, actives raise or lower the signal
# Chain of Transcription factor Sp1 (Homo sapiens) (P08047 whole entry, looked up): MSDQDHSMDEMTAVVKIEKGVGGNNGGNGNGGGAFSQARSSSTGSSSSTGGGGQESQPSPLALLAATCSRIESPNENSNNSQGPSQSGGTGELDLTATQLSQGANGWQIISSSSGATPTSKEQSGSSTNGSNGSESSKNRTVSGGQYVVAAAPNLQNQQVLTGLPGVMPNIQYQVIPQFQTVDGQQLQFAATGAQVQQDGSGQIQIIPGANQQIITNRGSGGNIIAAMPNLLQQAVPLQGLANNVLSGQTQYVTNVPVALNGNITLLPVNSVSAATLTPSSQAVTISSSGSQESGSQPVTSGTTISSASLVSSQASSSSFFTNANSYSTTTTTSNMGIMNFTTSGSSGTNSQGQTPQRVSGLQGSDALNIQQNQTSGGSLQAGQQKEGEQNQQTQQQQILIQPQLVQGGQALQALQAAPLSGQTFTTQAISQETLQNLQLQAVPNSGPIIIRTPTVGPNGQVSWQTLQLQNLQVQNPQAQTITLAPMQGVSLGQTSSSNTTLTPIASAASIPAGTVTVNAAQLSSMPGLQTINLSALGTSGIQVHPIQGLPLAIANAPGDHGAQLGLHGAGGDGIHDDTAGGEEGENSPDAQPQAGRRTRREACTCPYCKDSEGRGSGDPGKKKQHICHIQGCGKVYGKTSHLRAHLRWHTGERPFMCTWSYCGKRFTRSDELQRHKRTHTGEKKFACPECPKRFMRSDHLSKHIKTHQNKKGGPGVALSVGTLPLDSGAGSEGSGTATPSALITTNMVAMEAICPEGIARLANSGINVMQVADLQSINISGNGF
# How it was run: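 After transient transfection of HepG2 cells with cis-promoter reporter units and 24 h chemical treatment, reporter transcripts were quantified by RT-PCR and capillary electrophoresis fluorescence. Gain- and loss-of-signal fitted against DMSO.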
# [8] = ATG_SREBP_CIS: Attagene CIS-FACTORIAL HepG2 Assay for human Sterol Regulatory Element Binding (SREBP) (AID 2282962); conditions: HepG2 Attagene cis-factorial SREBP reporter, mRNA; actives raise or lower the signal
# How it was run: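 Readout: fluorescent reporter-transcript peaks resolved by capillary electrophoresis after RT-PCR. Cells were human HepG2 carrying transfected cis-promoter reporter constructs, dosed for 24 h. Gain or loss of signal was fitted against DMSO controls.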
# [9] = molecular target: Signal transducer and activator of transcription 3 (Homo sapiens) (UniProt P40763); assay: ATG_STAT3_CIS: Attagene CIS-FACTORIAL HepG2 Assay for human Signal Transducer and Activator of Transcription 3 (STAT3) (AID 2282963); conditions: HepG2, Attagene cis-factorial STAT3 reporter transcription; actives raise or lower the signal
# Chain of Signal transducer and activator of transcription 3 (Homo sapiens) (P40763 whole entry, looked up, the tested form may be a part): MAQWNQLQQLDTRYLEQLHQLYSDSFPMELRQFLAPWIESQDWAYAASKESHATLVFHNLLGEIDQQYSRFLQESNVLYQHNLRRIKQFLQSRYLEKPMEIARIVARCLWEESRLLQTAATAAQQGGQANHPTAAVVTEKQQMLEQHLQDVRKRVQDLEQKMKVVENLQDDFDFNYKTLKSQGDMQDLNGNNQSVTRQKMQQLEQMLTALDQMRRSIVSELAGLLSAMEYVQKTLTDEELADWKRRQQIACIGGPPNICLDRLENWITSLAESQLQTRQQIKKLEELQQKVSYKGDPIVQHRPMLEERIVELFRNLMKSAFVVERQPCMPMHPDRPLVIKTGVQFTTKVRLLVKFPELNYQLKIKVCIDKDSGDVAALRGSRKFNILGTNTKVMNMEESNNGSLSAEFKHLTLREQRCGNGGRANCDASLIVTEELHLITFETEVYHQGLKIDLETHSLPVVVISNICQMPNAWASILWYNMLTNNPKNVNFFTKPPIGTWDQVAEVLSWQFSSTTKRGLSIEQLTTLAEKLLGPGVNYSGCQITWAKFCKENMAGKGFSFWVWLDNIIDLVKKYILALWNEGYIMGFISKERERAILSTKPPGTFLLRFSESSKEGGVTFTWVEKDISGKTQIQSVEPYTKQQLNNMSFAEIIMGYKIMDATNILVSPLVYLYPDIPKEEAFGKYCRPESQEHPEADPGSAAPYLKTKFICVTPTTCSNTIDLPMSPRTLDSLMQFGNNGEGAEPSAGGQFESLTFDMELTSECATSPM
# How it was run: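 Fluorescence intensity of 6-FAM-labelled reporter fragments, separated by capillary electrophoresis after RT-PCR, gave the signal. Cells were HepG2 transfected with cis-element reporter units and treated 24 h; fitting was bidirectional relative to DMSO.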
# [10] = ATG_TA_CIS: Attagene CIS-FACTORIAL HepG2 Assay for human TA Basal Promoter (AID 2282964); conditions: HepG2 Attagene CIS-factorial TA basal promoter reporter; actives raise or lower the signal
# How it was run: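 Steps: transfect HepG2 with MRTUs; dose 24 h; isolate RNA, DNase-treat, reverse-transcribe; PCR and FAM-label reporter cDNA; digest with HpaI 2h at 37 C; run capillary electrophoresis. Activity fitted both directions against DMSO.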
# [11] = ATG_TCF_b_cat_CIS: Attagene CIS-FACTORIAL HepG2 Assay for human T-Cell-Factor with beta-catenin (TCF/b-cat) (AID 2282965); conditions: HepG2 TCF/beta-catenin cis-reporter transcription, actives raise or lower the signal
# How it was run: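 HepG2, transient MRTU transfection, cis-element-driven reporters (endogenous TFs). 24 h compound exposure. Readout: reporter mRNA by RT-PCR + 6-FAM primer extension, HpaI digest, capillary electrophoresis. Gain/loss fit vs DMSO baseline.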
# [12] = ATG_TAL_CIS: Attagene CIS-FACTORIAL HepG2 Assay for human TAL Basal Promoter (AID 2282966); conditions: HepG2 Attagene cis-factorial TAL promoter reporter; actives raise or lower the signal;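 further: background control endpoint measuring basal TAL promoter reporter mRNA not a specific factor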
# How it was run: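 HepG2, transient MRTU transfection, 24 h compound exposure; RNA → oligo(dT) RT → PCR → 6-FAM primer extension → HpaI digest → CE fluorescence. Bidirectional curve fit vs DMSO. Background-control readout.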
# [13] = ATG_VDRE_CIS: Attagene CIS-FACTORIAL HepG2 Assay for human Vitamin D Receptor Element (VDRE) (AID 2282968); conditions: HepG2 VDRE cis-reporter transcription, actives raise or lower the signal
# How it was run: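 Compounds were applied for 24 h to HepG2 cells transfected with promoter-regulated reporter units. Total RNA was reverse-transcribed, and reporter amplicons were fluorescently labelled and sized by capillary electrophoresis.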
# [14] = molecular target: X-box-binding protein 1 (Homo sapiens) (UniProt P17861); assay: ATG_Xbp1_CIS: Attagene CIS-FACTORIAL HepG2 Assay for human X-box Binding Protein 1 (XBP1) (AID 2282972); conditions: HepG2 XBP1 cis-element reporter, Attagene multiplex; actives raise or lower the signal
# Chain of X-box-binding protein 1 (Homo sapiens) (P17861 whole entry, looked up, the tested form may be a part): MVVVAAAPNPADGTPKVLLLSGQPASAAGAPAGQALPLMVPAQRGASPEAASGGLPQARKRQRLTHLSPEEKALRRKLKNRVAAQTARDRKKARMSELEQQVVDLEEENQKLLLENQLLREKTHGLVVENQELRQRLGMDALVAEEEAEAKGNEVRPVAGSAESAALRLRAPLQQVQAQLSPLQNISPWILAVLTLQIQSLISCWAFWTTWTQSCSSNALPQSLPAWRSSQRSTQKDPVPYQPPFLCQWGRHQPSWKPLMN
# How it was run: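 Read-out: fluorescent reporter mRNA fragments resolved by capillary electrophoresis after RT-PCR. Human HepG2 liver cells carried transfected cis-promoter reporter units and were exposed to chemicals for 24 hours. Gain or loss of signal fitted relative to DMSO baseline.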
# [15] = ATG_M_19_TRANS: Attagene TRANS-FACTORIAL HepG2 Assay for M19 Transcription Factor (Internal Marker) (AID 2282974; active means hit-call score of the fitted dose curve at least 0.9, where 1 is the maximum); conditions: HepG2 Attagene TRANS-FACTORIAL M19 internal marker reporter
# How it was run: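 Gain-of-signal in reporter mRNA, relative to DMSO, was scored from capillary electrophoresis fluorescence. HepG2 cells carried transiently transfected multiple reporter transcription units and were incubated with test chemicals for 24 h.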
# [16] = ATG_GAL4_TRANS: Attagene TRANS-FACTORIAL HepG2 Assay for GAL4 (Internal Marker) (AID 2282976; active means hit-call score of the fitted dose curve at least 0.9, where 1 is the maximum); conditions: HepG2 Attagene TRANS GAL4 internal marker reporter
# How it was run: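 RT-PCR/capillary electrophoresis readout of reporter mRNA. HepG2, transient MRTU transfection (GAL4-UAS reporters), 24 h compound exposure. Background-control endpoint, positive direction vs DMSO baseline.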
# [17] = ATG_TGFb_CIS: Attagene CIS-FACTORIAL HepG2 Assay for human Transforming Growth Factor (TGF) (AID 2282967); conditions: HepG2 Attagene CIS TGFb reporter, mRNA transcription; actives raise or lower the signal
# How it was run: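 Cells were dosed for 24 hours, after which total RNA was reverse-transcribed and reporter sequences amplified, labeled and sized by capillary electrophoresis. Activity was fitted in both directions against DMSO.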
# [18] = molecular target: Nuclear receptor subfamily 1 group I member 3 (Homo sapiens) (UniProt Q14994); assay: ATG_CAR_TRANS: Attagene TRANS-FACTORIAL HepG2 Assay for human Constitutive Androstane Receptor (CAR) (AID 2282969; active means hit-call score of the fitted dose curve at least 0.9, where 1 is the maximum;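 further: activators raise reporter mRNA above DMSO so AC50 marks induction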); conditions: HepG2 Attagene TRANS-FACTORIAL CAR reporter
# Chain of Nuclear receptor subfamily 1 group I member 3 (Homo sapiens) (Q14994 whole entry, looked up, the tested form may be a part): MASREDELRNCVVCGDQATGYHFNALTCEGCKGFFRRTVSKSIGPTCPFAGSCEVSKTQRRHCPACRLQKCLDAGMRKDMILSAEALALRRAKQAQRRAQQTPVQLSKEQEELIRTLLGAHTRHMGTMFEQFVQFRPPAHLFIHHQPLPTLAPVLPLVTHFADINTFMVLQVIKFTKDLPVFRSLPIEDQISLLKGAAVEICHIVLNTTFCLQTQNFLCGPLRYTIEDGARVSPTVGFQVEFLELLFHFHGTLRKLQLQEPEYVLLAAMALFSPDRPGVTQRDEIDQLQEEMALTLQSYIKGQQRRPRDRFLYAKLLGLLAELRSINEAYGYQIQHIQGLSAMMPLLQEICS
# How it was run: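 Transiently transfected HepG2, multiplex TRANS reporters (CAR-Gal4 chimera driving GAL4-UAS reporter). 24 h dosing. Readout: reporter transcript by RT-PCR + capillary electrophoresis, fluorescence intensity; positive direction vs DMSO.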
# [19] = molecular target: Estrogen receptor (Homo sapiens) (UniProt P03372); assay: ATG_ERa_TRANS: Attagene TRANS-FACTORIAL HepG2 Assay for human Estrogen Receptor alpha (ERa) (AID 2282970; active means hit-call score of the fitted dose curve at least 0.9, where 1 is the maximum); conditions: HepG2 Attagene TRANS ERa GAL4 reporter, mRNA
# Chain of Estrogen receptor (Homo sapiens) (P03372 whole entry, looked up, the tested form may be a part): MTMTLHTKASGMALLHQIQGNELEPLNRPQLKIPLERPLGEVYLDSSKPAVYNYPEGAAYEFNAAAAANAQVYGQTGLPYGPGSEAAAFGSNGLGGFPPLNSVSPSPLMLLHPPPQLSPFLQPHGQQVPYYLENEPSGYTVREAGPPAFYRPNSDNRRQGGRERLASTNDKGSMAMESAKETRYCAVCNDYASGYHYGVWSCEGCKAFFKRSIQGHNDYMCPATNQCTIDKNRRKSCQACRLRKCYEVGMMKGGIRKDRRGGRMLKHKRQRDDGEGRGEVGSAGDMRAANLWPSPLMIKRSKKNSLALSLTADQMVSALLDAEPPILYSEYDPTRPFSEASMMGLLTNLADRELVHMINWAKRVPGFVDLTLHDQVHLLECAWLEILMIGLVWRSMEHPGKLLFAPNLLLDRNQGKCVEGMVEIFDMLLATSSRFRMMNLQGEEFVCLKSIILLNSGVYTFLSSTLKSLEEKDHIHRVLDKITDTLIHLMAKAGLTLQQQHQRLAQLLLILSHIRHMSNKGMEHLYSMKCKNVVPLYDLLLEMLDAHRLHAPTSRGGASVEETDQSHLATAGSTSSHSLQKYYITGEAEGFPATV
# How it was run: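 Reporter mRNA induction after 24 hours, detected by fluorescent RT-PCR and capillary electrophoresis, gives the read-out. Cells are HepG2 transiently transfected with GAL4-UAS reporter transcription units responding to chimeric NR-Gal4. Activity is taken as gain of signal over DMSO baseline.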
# [20] = molecular target: Steroid hormone receptor ERR1 (Homo sapiens) (UniProt P11474); assay: ATG_ERRa_TRANS: Attagene TRANS-FACTORIAL HepG2 Assay for human Estrogen-Related Receptor alpha (ERRa) (AID 2282971; active means hit-call score of the fitted dose curve at least 0.9, where 1 is the maximum); conditions: HepG2 Attagene TRANS reporter, ERRa transactivation
# Chain of Steroid hormone receptor ERR1 (Homo sapiens) (P11474 whole entry, looked up, the tested form may be a part): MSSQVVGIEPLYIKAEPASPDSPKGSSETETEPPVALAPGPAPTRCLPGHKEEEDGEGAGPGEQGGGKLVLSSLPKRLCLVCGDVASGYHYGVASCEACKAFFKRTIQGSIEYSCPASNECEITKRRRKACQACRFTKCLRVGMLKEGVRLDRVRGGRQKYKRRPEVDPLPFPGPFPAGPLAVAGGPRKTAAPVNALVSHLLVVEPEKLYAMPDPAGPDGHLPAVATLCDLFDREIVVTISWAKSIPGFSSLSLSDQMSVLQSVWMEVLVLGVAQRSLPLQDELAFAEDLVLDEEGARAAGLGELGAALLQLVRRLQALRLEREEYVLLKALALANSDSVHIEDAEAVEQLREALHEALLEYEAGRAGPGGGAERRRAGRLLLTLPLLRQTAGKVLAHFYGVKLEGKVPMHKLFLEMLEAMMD
# How it was run: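 Transfected HepG2, 24 h dosing, ERRa-Gal4 chimera driving GAL4-UAS reporter. Readout: reporter mRNA via RT-PCR plus capillary electrophoresis (fluorescence). Positive direction vs DMSO control.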
smiles,measurement,setting,value
COc1ccccc1O,outcome,[1],inactive
same,outcome,[2],inactive
same,AC50,[3],69.3 µM (active)
same,outcome,[4],inactive
same,outcome,[5],inactive
same,outcome,[6],inactive
same,outcome,[7],inactive
same,outcome,[8],inactive
same,outcome,[9],inactive
same,outcome,[10],inactive
same,outcome,[11],inactive
same,outcome,[12],inactive
same,outcome,[13],inactive
same,outcome,[14],inactive
same,outcome,[15],inactive
same,outcome,[16],inactive
CCOC(=O)CC1(C)OCC(C)O1 (stereo not given),outcome,[1],inactive
same,outcome,[2],inactive
same,outcome,[3],inactive
same,outcome,[4],inactive
same,outcome,[5],inactive
same,outcome,[6],inactive
same,outcome,[7],inactive
same,outcome,[8],inactive
same,outcome,[9],inactive
same,outcome,[10],inactive
same,outcome,[11],inactive
same,outcome,[12],inactive
same,outcome,[17],inactive
same,outcome,[18],inactive
same,outcome,[19],inactive
same,outcome,[14],inactive
same,outcome,[16],inactive
C[N+](C)(C)CCO,outcome,[1],inactive
same,outcome,[2],inactive
same,outcome,[3],inactive
same,outcome,[4],inactive
same,outcome,[5],inactive
same,outcome,[6],inactive
same,outcome,[7],inactive
same,outcome,[8],inactive
same,outcome,[9],inactive
same,outcome,[10],inactive
same,outcome,[12],inactive
same,outcome,[17],inactive
same,outcome,[13],inactive
same,outcome,[14],inactive
same,outcome,[15],inactive
Cc1cc(O)c(C)c(C)c1O,outcome,[1],inactive
same,outcome,[2],inactive
same,AC50,[3],9.14 µM (active)
same,outcome,[4],inactive
same,outcome,[5],inactive
same,outcome,[6],inactive
same,outcome,[7],inactive
same,outcome,[8],inactive
same,outcome,[9],inactive
same,outcome,[10],inactive
same,outcome,[11],inactive
same,outcome,[12],inactive
same,outcome,[17],inactive
same,outcome,[18],inactive
same,AC50,[19],21.2 µM (active)
same,outcome,[20],inactive
same,outcome,[14],inactive
C=CCOC(=O)/C=C\C(=O)OCC=C,outcome,[1],inactive
same,AC50,[2],26 µM (active)
same,AC50,[3],20.1 µM (active)
same,outcome,[4],inactive
same,AC50,[5],11.3 µM (active)
same,AC50,[6],27.6 µM (active)
same,outcome,[7],inactive
same,outcome,[8],inactive
same,outcome,[9],inactive
same,outcome,[10],inactive
same,outcome,[12],inactive
same,outcome,[17],inactive
same,AC50,[13],27 µM (active)
same,outcome,[18],inactive
same,outcome,[19],inactive
same,AC50,[14],26.5 µM (active)
same,outcome,[15],inactive
CC(C)(C)C1CCC(O)CC1 (stereo not given),outcome,[1],inactive
same,outcome,[2],inactive
same,outcome,[3],inactive
same,outcome,[4],inactive
same,outcome,[5],inactive
same,outcome,[6],inactive
same,outcome,[8],inactive
same,outcome,[9],inactive
same,outcome,[10],inactive
same,outcome,[11],inactive
same,outcome,[12],inactive
same,outcome,[17],inactive
same,outcome,[13],inactive
same,AC50,[19],29.2 µM (active)
same,outcome,[14],inactive
same,outcome,[15],inactive
CCCCCCCCCCCCOCCOS(=O)(=O)O,outcome,[1],inactive
same,outcome,[2],inactive
same,AC50,[3],14.2 µM (active)
same,outcome,[4],inactive
same,outcome,[5],inactive
same,outcome,[6],inactive
same,outcome,[8],inactive
same,outcome,[9],inactive
same,outcome,[10],inactive
same,outcome,[11],inactive
same,outcome,[12],inactive
same,outcome,[17],inactive
same,outcome,[13],inactive
same,outcome,[20],inactive
same,outcome,[14],inactive
Cc1ccccc1S,outcome,[1],inactive
same,AC50,[2],60.4 µM (active)
same,AC50,[3],19.7 µM (active)
same,outcome,[4],inactive
same,outcome,[5],inactive
same,AC50,[6],103 µM (active)
same,AC50,[7],80.3 µM (active)
same,AC50,[8],41.7 µM (active)
same,outcome,[9],inactive
same,outcome,[10],inactive
same,AC50,[11],55.9 µM (active)
same,outcome,[12],inactive
same,outcome,[13],inactive
same,outcome,[18],inactive
same,outcome,[19],inactive
same,AC50,[14],75.5 µM (active)
same,outcome,[15],inactive
